From PubChem BioAssay AID2685 (National Center for Advancing Translational Sciences (NCATS), 2010) come the findings set out here.

Hit rate of the full screen: of about 320,000 compounds, about 2,100 (0.66%) were called active. Another 53% or so got no clear call; they are omitted. Calls follow the shape of the dose curve; as a rule, active = well fitted inhibition curve with a large enough effect in the signal ratio, with a control signal flat (not every such curve was filed as active); inconclusive = small, poorly fitted or top-dose-only effect, or effect the other way, or a change in a side signal; inactive = flat fitted curve, though single readings scatter; the % refers to the signal ratio. The full list was thinned out, with actives kept by preference.
Potency is read from the fitted curve at half-maximal effect.

The test in a line: qHTS Assay for Lipid Storage Modulators in Drosophila S3 Cells.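 As to cell number change: cells counted by Cell Tracker Red CMTPX staining in the red channel.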 The following applies: BODIPY lipid droplet fluorescence, 18-24 h, cells fed with added oleic acid; cell number change: measured here: cell count max response; series mostly up to 46.1 µM. In outline: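 Drosophila S3 cells loaded with oleic acid (400 uM, as added) and compounds at several concentrations; lipid droplets imaged by 488-nm laser-scanning cytometry, 500–530 nm intensity and object ratio to cell channel. Percent activity normalized to 20 uM Triacsin C.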
A general note: In qHTS, concentration-response curves come from the screen itself.
`O=C(CN1CC(c2ccccc2)CC1=O)OCc1cccc(Br)c1` (configuration not stated): the Potency entry was “inactive” and the cell number change was 15.3%.

Regarding `COc1ccc(CNC(=O)c2cccnc2Sc2ccc(C)c(C)c2)cc1`, the Potency result was “inactive” and the cell number change was -8.63%. In the same order, the values of `CCOc1cc2[nH]c(=O)n(CCc3ccc(OC)c(OC)c3)c(=O)c2cc1OCC` are “inactive” and 0.389%. With `COc1ccc(Cn2nc(C)cc2C)cc1OC`, the Potency result was “inactive”. Take `Cc1cc(NC(=O)c2ccccc2F)on1`: the Potency result is “inactive” and the cell number change was -0.938%.

Take `CN(C)c1ccc(CN(C(=O)c2cccs2)C2CCS(=O)(=O)C2)cc1` (configuration not stated): the Potency result is “inactive” and the cell number change is 15.9%. As for `O=C(CSc1ncnc2sccc12)Nc1ccc(S(=O)(=O)N2CCOCC2)cc1`, the Potency is 14.6 µM (active) and the cell number change is 4.37%. For `O=C(Cc1ccc([N+](=O)[O-])cc1)NC(C(=O)O)C(O)c1cccc([N+](=O)[O-])c1` (configuration not stated), in that order: “inactive” and -5.25%. Turning to `O=C(N/N=C/c1ccco1)c1cc(C2CC2)nc2ccccc12`, the Potency entry was “inactive” and the cell number change was -1.9%. In the same order, the values of `CCN(CC)c1ccc(NC(=S)NC(=O)C2CCC2)cc1` are 4.11 µM (active) and -16.8%. For `O=[N+]([O-])c1cccc2c(S(=O)(=O)N3CCCCC3)cccc12`, in that order: “inactive” and -7.14%. `Cc1nc2ccccn2c1C(=O)c1ccccc1`: the Potency entry was “inactive” and the cell number change is 15.8%. In the same order, the values of `CCN(CC)S(=O)(=O)c1cc(C(=O)n2cccn2)c(Cl)cc1Cl` are 4.61 µM (active) and -0.259%. For `Cc1ccc(C(=O)c2nc(C(=O)NCCO)nc3ccccc23)cc1`, in that order: “inactive” and 10.6%. In the same order, the values of `O=c1c2cnn(-c3ccccc3)c2ncn1Cc1ccccc1` are “inactive” and -12.8%.

Turning to `COC(=O)CCC(=O)Nc1ccc(Br)cc1`, the Potency entry was “inactive” and the cell number change was -3.41%.

With `COc1ccc(S(=O)(=O)N(CC(=O)NCCC(C)C)c2ccccc2)cc1OC`, the Potency entry is “inactive” and the cell number change came out at -21.6%.

As for `O=C(NNc1c2ccccc2nc2ccccc12)c1ccc(O)cc1`, the Potency is 16.4 µM (active) and the cell number change was -16.9%. For `CC(C)n1nc(C(=O)Nc2cccc(S(=O)(=O)NCc3ccco3)c2)c2ccccc2c1=O`, in that order: “inactive” and -6.04%. In the same order, the values of `COc1cc(NC2CCCCC2O)c2nc(-c3ccc(Cl)cc3)ccc2c1` (configuration not stated) are 14.6 µM (active) and -29.8%.

For `COc1ccc(NC(=O)CSc2nc3ccccc3nc2N2CCCCC2)cc1`, the Potency result is “inactive” and the cell number change came to -10.4%. In the same order, the values of `COC(=O)C(C)Sc1nnc(SC(C)C(=O)OC)s1` (configuration not stated) are “inactive” and 26.4%. In the same order, the values of `CC(C)NC(=O)[C@]1(C)CCC[C@@]2(C)C3CC[C@@]4(C)C[C@]3(CCC21)CC4=O` (some centres not stated) are “inactive” and -16.5%. Turning to `Fc1cccc(CCN2CCNC[C@H]2Cc2cccc3ccccc23)c1`, the Potency is 14.6 µM (active). With `CCC1CCCCN1CCCNC(=O)c1ccc2c(c1)NC(=O)CS2` (configuration not stated), the Potency result was “inactive” and the cell number change was 20.8%. Turning to `CCOc1ccccc1C(=O)n1nc2nc(C)cc(C)c2c1N`, the Potency result was “inactive” and the cell number change is 6.26%. For `O=C(Cn1nnc(-c2cccs2)n1)NCc1ccco1`, in that order: “inactive” and 14.3%. In the same order, the values of `Nc1ccc(C(=O)Nc2cccc(NC(=O)c3ccc(N)cc3)c2)cc1` are “inactive” and -20.4%.

On to `CCOC(=O)CSc1nc2ccccc2c(=O)n1CC1CCCO1` (configuration not stated), for which the Potency entry was “inactive” and the cell number change is 0.196%. In the same order, the values of `CCCNc1c(NS(=O)(=O)c2ccc3c(c2)CCCC3)c(=O)oc2ccccc12` are “inactive” and -4.72%. In the same order, the values of `CCOC(=O)C(N)CSC1CC(=O)N(c2ccc(OCC)cc2)C1=O` (configuration not stated) are “inactive” and 8.77%. Take `COC(=O)C1=C(C)N(Cc2ccccc2)C(=NCc2cccc(Cl)c2)N[C@H]1c1cccc(F)c1`: the Potency is 20.6 µM (active) and the cell number change is -27.7%.

In the case of `Cc1cc(CN2CCC(N3CCC(C(=O)NC4CC4)CC3)CC2)cc(C)c1O`, the Potency entry is “inactive” and the cell number change was -10.6%. For `COc1ccccc1NS(=O)(=O)c1ccc2[nH]c(=O)[nH]c2c1`, in that order: “inactive” and -22.3%. In the same order, the values of `Cc1ncsc1C(=O)Nc1cccc(C(F)(F)F)c1` are “inactive” and 22.3%. `O=c1c(Cc2c(F)cccc2Cl)c(O)ccn1C1CC1`: the Potency entry is “inactive” and the cell number change was determined as 4.74%.

`CSc1cccc(NC(=O)C2CCN(S(=O)(=O)c3ccc4c(c3)NC(=O)CO4)CC2)c1`: the Potency entry is “inactive”. Regarding `COc1ccc(NC(=O)C2CCCN2C(=O)NCc2ccccc2)cc1OC` (configuration not stated), the Potency entry is “inactive” and the cell number change is 1.64%.

As to `Cc1ccc(OCC(=O)N2CCN(C(=O)Cc3ccccc3)CC2)cc1`, the Potency entry was “inactive” and the cell number change is 24.1%. Consider `O=C(NC(=S)NCc1cccnc1)c1cc2ccccc2o1`, for which the Potency entry is “inactive” and the cell number change stood at -19.5%. Regarding `COc1ccc(CNC(=O)CN2C(=O)NC3(CCCCCC3)C2=O)cc1OC`, the Potency result is “inactive” and the cell number change amounted to -8.33%. In the same order, the values of `Cc1cc(C)c2c(CN3CC(C)OC(C)C3)cc(=O)oc2c1C` (configuration not stated) are “inactive” and -15.5%. For `Cc1ccc(S(=O)(=O)CCC(=O)Nc2nc(C(C)(C)C)cs2)cc1`, in that order: 23.1 µM (active) and -1.15%.

On to `CC(/C=N/NC(=O)c1cccnc1)=C\c1ccco1`, for which the Potency result is “inactive” and the cell number change was 4.96%.

As for `CC[C@@H](C)[C@@H](C(=O)N1CCN(C(=O)OC(C)(C)C)CC1)n1cc(CCCN=C(NC(=O)OC(C)(C)C)NC(=O)OC(C)(C)C)nn1`, the Potency result was “inactive” and the cell number change turned out to be -5.51%.
